Measurements: PubChem BioAssay (Tox21)
Inconclusive results are not listed. Active and inactive are the calls of the source. Unless noted, the call rests on the fitted dose curve; in most records, active means well fitted curve in the direction sought with a large enough effect in the repeat runs; inconclusive means weak or mixed curves; inactive means no such curve, though single readings can be large; an effect the other way counts as inactive or inconclusive.

Columns and labels:
[1] = molecular target: Peroxisome proliferator-activated receptor delta (Homo sapiens) (UniProt Q03181); assay: qHTS assay to identify small molecule agonists of the peroxisome proliferator-activated receptor delta (PPARd) signaling pathway (AID 743212; calls by dose curve)
Peroxisome proliferator-activated receptor delta (Homo sapiens), sequence (Q03181 whole entry, looked up): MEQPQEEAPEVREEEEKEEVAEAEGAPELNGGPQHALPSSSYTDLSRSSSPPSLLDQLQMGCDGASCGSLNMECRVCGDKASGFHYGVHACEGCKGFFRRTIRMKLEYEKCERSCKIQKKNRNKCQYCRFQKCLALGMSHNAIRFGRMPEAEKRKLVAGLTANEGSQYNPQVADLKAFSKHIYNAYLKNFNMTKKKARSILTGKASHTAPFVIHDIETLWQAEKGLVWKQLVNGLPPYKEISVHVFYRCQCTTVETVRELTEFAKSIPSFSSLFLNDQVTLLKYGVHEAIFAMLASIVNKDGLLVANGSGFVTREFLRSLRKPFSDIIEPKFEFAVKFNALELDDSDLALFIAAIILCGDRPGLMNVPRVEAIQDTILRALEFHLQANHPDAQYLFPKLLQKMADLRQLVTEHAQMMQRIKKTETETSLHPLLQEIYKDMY
How it was run: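 HEK293H PPARd-bla cells; 5 h preincubation 37 C/5% CO2; compound (DMSO) 37 C; LiveBLAzer B/G FRET substrate 2 h RT; fluorescence intensity.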

[2] = qHTS assay to identify small molecule antagonists of the peroxisome proliferator-activated receptor delta (PPARd) signaling pathway - cell viability counter screen (AID 743213); further: nearly all actives have a fitted effect of over 50% in size
How it was run: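 In this counter screen, HEK293H cells carrying a UAS-beta-lactamase reporter are co-treated with test compounds and 300 nM L165041 (final) for 17 h at 37 C; cell viability is quantified by CellTiter-Glo luminescence.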

[3] = molecular target: Peroxisome proliferator-activated receptor delta (Homo sapiens) (UniProt Q03181); assay: qHTS assay to identify small molecule antagonists of the peroxisome proliferator-activated receptor delta (PPARd) signaling pathway (AID 743215; active means well fitted inhibition curve with a large enough effect in the signal ratio in the repeat runs, not every such curve was filed as active; the % refers to the signal ratio;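 further: cells stimulated with agonist L165041 at 300 nM final during compound exposure; series mostly up to about 62 µM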)
How it was run: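 Read-out is beta-lactamase FRET fluorescence, measured 2 h after substrate addition at room temperature. Beforehand, UAS-bla HEK293H cells carrying the PPARd reporter were exposed to compounds with L165041 at 300 nM final for 17 h at 37 C.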

[4] = molecular target: Bile acid receptor (Homo sapiens) (UniProt Q96RI1); assay: qHTS assay to identify small molecule antagonists of the farnesoid-X-receptor (FXR) signaling pathway (AID 743217; active means well fitted inhibition curve with a large enough effect in the signal ratio in the repeat runs, not every such curve was filed as active; the % refers to the signal ratio)
Bile acid receptor (Homo sapiens), sequence (Q96RI1 whole entry, looked up): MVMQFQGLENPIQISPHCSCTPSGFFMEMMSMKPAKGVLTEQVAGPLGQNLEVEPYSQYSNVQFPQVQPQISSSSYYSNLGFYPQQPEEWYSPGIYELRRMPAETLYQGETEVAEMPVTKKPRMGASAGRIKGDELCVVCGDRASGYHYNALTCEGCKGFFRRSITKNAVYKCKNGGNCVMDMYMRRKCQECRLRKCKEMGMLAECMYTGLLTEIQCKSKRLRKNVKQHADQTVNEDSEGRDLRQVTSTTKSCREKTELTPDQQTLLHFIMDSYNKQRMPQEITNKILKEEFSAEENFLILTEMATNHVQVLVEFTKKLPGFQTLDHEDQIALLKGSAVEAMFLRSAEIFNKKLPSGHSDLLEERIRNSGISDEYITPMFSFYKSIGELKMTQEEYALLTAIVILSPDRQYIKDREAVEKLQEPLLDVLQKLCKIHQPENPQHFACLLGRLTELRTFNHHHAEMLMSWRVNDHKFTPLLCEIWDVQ
How it was run: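 HEK 293T FXR-UAS-bla, 5000 cells/well; compound + CDCA 50 uM final; 16 h, 37 °C; B/G FRET substrate 2 h RT; fluorescence.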

[5] = qHTS assay to identify small molecule agonists of the farnesoid-X-receptor (FXR) signaling pathway - cell viability counter screen (AID 743218); further: nearly all actives have a fitted effect of over 45% in size
How it was run: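 HEK 293T FXR-bla cells; 5 h pre-incubation, 16 h compound exposure at 37 C; LiveBLAzer substrate 2 h RT, then CellTiter-Glo 30 min RT, luminescence.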

[6] = molecular target: Bile acid receptor (Homo sapiens) (UniProt Q96RI1); assay: qHTS assay to identify small molecule agonists of the farnesoid-X-receptor (FXR) signaling pathway (AID 743220; active means well fitted activation curve with a large enough effect in the signal ratio in the repeat runs, not every such curve was filed as active; the % refers to the signal ratio)
How it was run: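 Beta-lactamase reporter under UAS control in GeneBLAzer FXR HEK 293T cells (5000/well) measured with LiveBLAzer FRET substrate after 2 h at room temperature. Compound exposure lasted 16 h at 37C.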

[7] = qHTS assay to identify small molecule antagonists of the farnesoid-X-receptor (FXR) signaling pathway - cell viability counter screen (AID 743221; active means well fitted cell-killing curve with a large enough effect in the repeat runs, not every such curve was filed as active; further: nearly all actives have a fitted effect of over 50% in size)
How it was run: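 Quantitative HTS of the Tox21 10K library run in parallel with the beta-lactamase reporter read. HEK 293T cells carrying a UAS-driven bla reporter got compound and 50 uM CDCA (final) for 16 h; ATP-based luminescence followed.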

[8] = molecular target: Vitamin D3 receptor (Homo sapiens) (UniProt P11473); assay: qHTS assay to identify small molecule agonists of the vitamin D receptor (VDR) signaling pathway (AID 743222; calls by dose curve)
Vitamin D3 receptor (Homo sapiens), sequence (P11473 whole entry, looked up): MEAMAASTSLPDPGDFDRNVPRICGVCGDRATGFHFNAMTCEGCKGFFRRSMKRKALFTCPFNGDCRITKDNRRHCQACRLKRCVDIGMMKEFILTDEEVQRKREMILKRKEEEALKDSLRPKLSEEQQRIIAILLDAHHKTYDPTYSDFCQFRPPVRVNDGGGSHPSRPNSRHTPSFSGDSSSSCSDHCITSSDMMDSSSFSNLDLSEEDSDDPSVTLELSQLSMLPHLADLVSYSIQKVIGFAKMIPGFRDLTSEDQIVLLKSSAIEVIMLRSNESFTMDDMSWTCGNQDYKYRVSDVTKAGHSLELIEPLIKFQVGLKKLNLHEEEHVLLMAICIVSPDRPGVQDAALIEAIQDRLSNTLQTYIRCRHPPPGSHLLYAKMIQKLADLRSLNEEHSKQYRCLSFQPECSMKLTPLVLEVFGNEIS
How it was run: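 VDR-bla cells, 2,000/well; 4 h preincubation 37C; cpd (DMSO) 16 h; LiveBLAzer B/G substrate 2 h RT; fluorescence intensity read.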

[9] = molecular target: Vitamin D3 receptor (Homo sapiens) (UniProt P11473); assay: qHTS assay to identify small molecule antagonists of the vitamin D receptor (VDR) signaling pathway (AID 743223; active means well fitted inhibition curve with a large enough effect in the signal ratio in the repeat runs, not every such curve was filed as active; the % refers to the signal ratio)
How it was run: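 Fluorescence from LiveBLAzer B/G FRET substrate, read after 2 h at room temperature, reflects beta-lactamase reporter activity in VDR-bla cells treated 16 h at 37C with compounds and agonist 1alpha,25-dihydroxyvitamin D3 (3 nM final).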

[10] = qHTS assay to identify small molecule agonists of the vitamin D receptor (VDR) signaling pathway - cell viability counter screen (AID 743224); further: series mostly up to about 63 µM; nearly all actives have a fitted effect of over 50% in size
How it was run: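 Luminescence from CellTiter-Glo, read after 30 min at room temperature, reports viability of VDR-bla cells treated with compounds for 16 h at 37C in the wells used for the beta-lactamase FRET read.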

Measured: Potency

C[C@H](N)C(=O)c1ccccc1
inactive: all assays above

COC1=CC(=O)O[C@@H](/C=C/c2ccccc2)C1
inactive: all assays above

CN(C)C(=O)Oc1cc(OC(=O)N(C)C)cc(C(O)CNC(C)(C)C)c1 (centres undefined)
inactive: all assays above

C#CC(C)(C)O
inactive: all assays above

C=CC1(C)OC(=O)N(c2cc(Cl)cc(Cl)c2)C1=O (centres undefined)
inactive: all assays above

CCOC(=O)NC(C)(C)Cc1ccc(Cl)cc1
inactive: all assays above

CCNc1nc(Cl)nc(NC(C)(C)C)n1
inactive: all assays above

Cc1ccc2c(c1)C1CN(C)CCC1N2 (centres undefined)
not listed: [10]
inactive: all other assays above

N[C@@H]1C[C@H]1c1ccccc1
not listed: [10]
inactive: all other assays above

CCC(C(N)=O)N1CCCC1=O (centres undefined)
inactive: all assays above

CC(C)(C)NC[C@H](O)c1ccc(O)cc1Cl
inactive: all assays above

COc1cc(CCN)cc(OC)c1OC
not listed: [8]
inactive: all other assays above

OP(O)c1ccccc1
not listed: [8]
inactive: all other assays above

CC(C)NCC(O)c1ccc([N+](=O)[O-])cc1 (centres undefined)
not listed: [10]
inactive: all other assays above

CC(C)(O)C(Cl)(Cl)Cl
not listed: [8] | [10]
inactive: all other assays above

CCC(=O)OC1(c2ccccc2)CCN(C)CC1
inactive: all assays above

COC(=O)c1ccccc1CS(=O)(=O)NC(=O)Nc1nc(OC)cc(OC)n1
inactive: all assays above

O=C(Cl)CCl
not listed: [9]
inactive: all other assays above

O=C(Cl)/C=C/C(=O)Cl
not listed: [9]
inactive: all other assays above

CC[C@@H](CO)NC(=O)[C@@H]1C=C2c3cccc4c3c(cn4C)C[C@H]2N(C)C1
not listed: [8]
inactive: all other assays above

CCN(CC)C1CCCCC1
not listed: [8]
inactive: all other assays above

CCCCS(=O)(=O)Cl
not listed: [8]
inactive: all other assays above

CC(Cc1ccccc1)NCCCCl (centres undefined)
inactive: all assays above

C(COCC1CO1)OCC1CO1 (centres undefined)
not listed: [8] | [9] | [10]
inactive: all other assays above

CCOC(=O)CCl
not listed: [8]
inactive: all other assays above
